# Measurements published in PubChem BioAssay (NCI).
# Several values for one entry are separate records, joined by “and”; a condition that tells them apart may be missing. Identical values can stand only once. This is part of a sample that, as a whole, favours compounds with a hit. Of some 83,000 tested, about 20% had one in any assay.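 Cell lines were cultured in 96-well plates, exposed to a single compound concentration, and assessed for percent growth 48 hours later.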 Values without a mark were called inactive. Activity calls are given as the source filed them. Rule for the calls: active = growth percent below 10; inactive = the rest.
# Tests used:
# Test in all cases: NCI-60 one-dose screen, 48 h (100 = growth as untreated, 0 = no growth, -100 = all killed)
# SK-MEL-2 melanoma = tested on: SK-MEL-2 melanoma
# EKVX NSCLC = tested on: EKVX NSCLC
# SN12C renal = tested on: SN12C renal
# UO-31 renal = tested on: UO-31 renal
# TK-10 renal = tested on: TK-10 renal
# ACHN renal = tested on: ACHN renal
# CAKI-1 renal = tested on: CAKI-1 renal
# A498 renal = tested on: A498 renal
# CCRF-CEM leukemia = tested on: CCRF-CEM leukemia
# MOLT-4 leukemia = tested on: MOLT-4 leukemia
# SR leukemia = tested on: SR leukemia
# RPMI-8226 leukemia = details: 10 µM unless noted
# OVCAR-8 ovarian = tested on: OVCAR-8 ovarian
# OVCAR-5 ovarian = tested on: OVCAR-5 ovarian
# OVCAR-4 ovarian = tested on: OVCAR-4 ovarian
# SK-OV-3 ovarian = tested on: SK-OV-3 ovarian
# IGROV1 ovarian = tested on: IGROV1 ovarian
# OVCAR-3 ovarian = tested on: OVCAR-3 ovarian
# HS 578T breast = tested on: HS 578T breast
# NCI/ADR-RES ovarian = tested on: NCI/ADR-RES ovarian
compound,measurement,setting,value
CCCCCCCCCCCCCCCc1ccc(Cl)c(O)c1Cl (tested in a mixture with another compound),growth,SK-MEL-2 melanoma; 0.25 µM,57.4%
same,growth,SK-MEL-2 melanoma; 10 µM,88.2%
same,growth,EKVX NSCLC; 0.25 µM,79.8%
same,growth,EKVX NSCLC; 10 µM,106%
same,growth,SN12C renal; 0.25 µM,12.5%
same,growth,SN12C renal; 10 µM,89.7%
same,growth,UO-31 renal; 0.25 µM,63.4%
same,growth,UO-31 renal; 10 µM,93.6%
same,growth,TK-10 renal; 0.25 µM,68.9%
same,growth,TK-10 renal; 10 µM,115%
same,growth,ACHN renal; 0.25 µM,34%
same,growth,ACHN renal; 10 µM,108%
same,growth,CAKI-1 renal; 0.25 µM,32%
same,growth,CAKI-1 renal; 10 µM,94.8%
same,growth,A498 renal; 0.25 µM,43.5%
same,growth,A498 renal; 10 µM,125%
same,growth,CCRF-CEM leukemia; 0.25 µM,18.3%
same,growth,CCRF-CEM leukemia; 10 µM,93%
same,growth,MOLT-4 leukemia; 0.25 µM,4.89% (active)
same,growth,MOLT-4 leukemia; 10 µM,104%
same,growth,SR leukemia; 0.25 µM,4.53% (active)
same,growth,SR leukemia; 10 µM,79.6%
same,growth,RPMI-8226 leukemia,29.8% [0.25 µM]
same,growth,OVCAR-8 ovarian; 0.25 µM,36%
same,growth,OVCAR-8 ovarian; 10 µM,92.2%
same,growth,OVCAR-5 ovarian; 0.25 µM,78.5%
same,growth,OVCAR-5 ovarian; 10 µM,106%
same,growth,OVCAR-4 ovarian; 0.25 µM,65%
same,growth,OVCAR-4 ovarian; 10 µM,115%
same,growth,SK-OV-3 ovarian; 0.25 µM,53.5%
same,growth,SK-OV-3 ovarian; 10 µM,111%
same,growth,IGROV1 ovarian; 0.25 µM,28.7%
same,growth,IGROV1 ovarian; 10 µM,97.4%
same,growth,OVCAR-3 ovarian; 0.25 µM,65.3%
same,growth,OVCAR-3 ovarian; 10 µM,112%
same,growth,HS 578T breast; 0.25 µM,63.9%
same,growth,HS 578T breast; 10 µM,105%
same,growth,NCI/ADR-RES ovarian; 0.25 µM,94.8%
same,growth,NCI/ADR-RES ovarian; 10 µM,96.5%
O=C(N/N=C/c1ccccc1)N/N=C/c1ccccc1,growth,SK-MEL-2 melanoma; 10 µM unless noted,123% and 119%
same,growth,EKVX NSCLC; 10 µM unless noted,104% and 101%
same,growth,SN12C renal; 10 µM unless noted,103% and 114%
same,growth,UO-31 renal; 10 µM unless noted,92.4% and 102%
same,growth,TK-10 renal; 10 µM unless noted,119% and 110%
same,growth,ACHN renal; 10 µM unless noted,109% and 111%
same,growth,CAKI-1 renal; 10 µM unless noted,92.2% and 114%
same,growth,A498 renal; 10 µM unless noted,61.3%
same,growth,CCRF-CEM leukemia; 10 µM unless noted,98.6% and 102%
same,growth,MOLT-4 leukemia; 10 µM unless noted,91.8% and 113%
same,growth,SR leukemia; 10 µM unless noted,93.8% and 106%
same,growth,RPMI-8226 leukemia,104% and 100%
same,growth,OVCAR-8 ovarian; 10 µM unless noted,103% and 107%
same,growth,OVCAR-5 ovarian; 10 µM unless noted,109% and 105%
same,growth,OVCAR-4 ovarian; 10 µM unless noted,115%
same,growth,SK-OV-3 ovarian; 10 µM unless noted,106% and 111%
same,growth,IGROV1 ovarian; 10 µM unless noted,99.9% and 106%
same,growth,OVCAR-3 ovarian; 10 µM unless noted,120%
same,growth,HS 578T breast; 10 µM unless noted,118% and 91.7%
same,growth,NCI/ADR-RES ovarian; 10 µM unless noted,114% and 106%
COc1ccc(/C(C#N)=C/c2ccccn2)cc1,growth,SK-MEL-2 melanoma; 10 µM unless noted,103% and 117%
same,growth,EKVX NSCLC; 10 µM unless noted,90.1% and 99.5%
same,growth,SN12C renal; 10 µM unless noted,101% and 115%
same,growth,UO-31 renal; 10 µM unless noted,95.5% and 98.9%
same,growth,TK-10 renal; 10 µM unless noted,104% and 117%
same,growth,ACHN renal; 10 µM unless noted,108% and 109%
same,growth,CAKI-1 renal; 10 µM unless noted,101% and 126%
same,growth,A498 renal; 10 µM unless noted,93.2% and 122%
same,growth,CCRF-CEM leukemia; 10 µM unless noted,93% and 102%
same,growth,MOLT-4 leukemia; 10 µM unless noted,96.7% and 103%
same,growth,SR leukemia; 10 µM unless noted,91.1% and 87.7%
same,growth,RPMI-8226 leukemia,93.8%
same,growth,OVCAR-8 ovarian; 10 µM unless noted,103% and 110%
same,growth,OVCAR-5 ovarian; 10 µM unless noted,110% and 107%
same,growth,OVCAR-4 ovarian; 10 µM unless noted,96.1% and 93.9%
same,growth,SK-OV-3 ovarian; 10 µM unless noted,111% and 126%
same,growth,IGROV1 ovarian; 10 µM unless noted,115% and 113%
same,growth,OVCAR-3 ovarian; 10 µM unless noted,110% and 130%
same,growth,HS 578T breast; 10 µM unless noted,104% and 309%
same,growth,NCI/ADR-RES ovarian; 10 µM unless noted,101% and 54.3%
CCN(CC)C(=O)c1cccnc1,growth,SK-MEL-2 melanoma; 10 µM unless noted,108%
same,growth,EKVX NSCLC; 10 µM unless noted,112%
same,growth,SN12C renal; 10 µM unless noted,106%
same,growth,UO-31 renal; 10 µM unless noted,116%
same,growth,TK-10 renal; 10 µM unless noted,97.8%
same,growth,ACHN renal; 10 µM unless noted,107%
same,growth,CAKI-1 renal; 10 µM unless noted,97.4%
same,growth,A498 renal; 10 µM unless noted,114%
same,growth,CCRF-CEM leukemia; 10 µM unless noted,97.4%
same,growth,MOLT-4 leukemia; 10 µM unless noted,92.8%
same,growth,SR leukemia; 10 µM unless noted,90.5%
same,growth,RPMI-8226 leukemia,105%
same,growth,OVCAR-8 ovarian; 10 µM unless noted,98.8%
same,growth,OVCAR-5 ovarian; 10 µM unless noted,99.4%
same,growth,OVCAR-4 ovarian; 10 µM unless noted,112%
same,growth,SK-OV-3 ovarian; 10 µM unless noted,109%
same,growth,IGROV1 ovarian; 10 µM unless noted,130%
same,growth,OVCAR-3 ovarian; 10 µM unless noted,109%
same,growth,HS 578T breast; 10 µM unless noted,108%
same,growth,NCI/ADR-RES ovarian; 10 µM unless noted,111%
